Measurements published in PubChem BioAssay AID1159580 (chemical genetic matrix, 2015).
Where “and” joins values, the source holds several entries; their conditions need not be identical. Identical values can stand only once. About 2,000 (36%) of roughly 5,500 compounds were called active. Not shown: some 18% with an inconclusive outcome. Rule as the data show it: active = normalized growth mostly below about 0.91 (no sharp cut-off); inconclusive = no clear call, values can overlap the other calls; inactive = mostly above about 0.92. This is one part of the list.

Assay: chemical genetic growth profiling, strain panel (AID 1159580);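 also: tested at 20 µM; growth read once vehicle control cultures reached saturation at 30 °C; 1 = growth at the plate median or of vehicle wells; lower values mean less growth of the strain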
Conditions: S. cerevisiae deletion strains, growth OD

Measured: normalized growth

COc1c2ccoc2nc2c(OC)c(OCC(O)C(C)(C)O)ccc12 (configuration not stated)
inactive: locus YAL013W, strain DEP1, active compounds read low 0.992 | locus YAL021C, strain ccr4, active compounds read low 1.04 | locus YAL026C, strain drs2, active compounds read low 1.02 | locus YAL030W, strain snc1, active compounds read low 1.01 | locus YBL061C, strain skt5, active compounds read low 1.02 | locus YBR009C, strain hhf1, active compounds read low 1.02 | locus YBR021W, strain FUR4, active compounds read low 0.992 | locus YBR023C, strain chs3, active compounds read low 1.02 | locus YBR171W, strain sec66, active compounds read low 1.02 | locus YBR229C, strain ROT2, active compounds read low 1 | locus YBR231C, strain swc5, active compounds read low 1.01 | locus YBR279W, strain paf1, active compounds read low 1.01 | locus YCL011C, strain gbp2, active compounds read low 1.03 | locus YCL016C, strain dcc1, active compounds read low 1.02 | locus YCL029C, strain bik1, active compounds read low 0.974 | locus YCL061C, strain MRC1, active compounds read low 1.03 | locus YCL069W, strain vba3, active compounds read low 1.01 | locus YCR088W, strain abp1, active compounds read low 1.02 | locus YDL005C, strain med2, active compounds read low 1.01 | locus YDL035C, strain GPR1, active compounds read low 0.992 | locus YDL040C, strain nat1, active compounds read low 1.01 | locus YDL074C, strain BRE1, active compounds read low 1.02 | locus YDL101C, strain DUN1, active compounds read low 1 | locus YDL134C, strain PPH21, active compounds read low 0.991 | locus YDL185W, strain tfp1, active compounds read low 0.974 | locus YDL192W, strain arf1, active compounds read low 0.984 | locus YDR001C, strain nth1, active compounds read low 1.01 | locus YDR069C, strain doa4, active compounds read low 1.03 | locus YDR101C, strain arx1, active compounds read low 1 | locus YDR137W, strain rgp1, active compounds read low 1.02 | locus YDR150W, strain NUM1, active compounds read low 0.99 | locus YDR159W, strain sac3, active compounds read low 1.01 | locus YDR162C, strain NBP2, active compounds read low 1.02 | locus YDR195W, strain ref2 0.976 | locus YDR297W, strain sur2, active compounds read low 1.02 | locus YDR318W, strain mcm21, active compounds read low 0.981 | locus YDR334W, strain swr1, active compounds read low 1.02 | locus YDR335W, strain msn5, active compounds read low 1.02 | locus YDR388W, active compounds read low 0.997 | locus YDR392W, strain spt3, active compounds read low 0.982 | locus YDR502C, strain sam2, active compounds read low 1.01 | locus YEL003W, strain gim4, active compounds read low 1.01 | locus YEL037C, strain rad23, active compounds read low 1.01 | locus YEL061C, strain CIN8 (second series), active compounds read low 1.01 | locus YEL061C, strain CIN8, active compounds read low 1 | locus YER015W, strain faa2, active compounds read low 1.02 | locus YER016W, strain bim1, active compounds read low 1.01 | locus YER110C, active compounds read low 0.983 | locus YER111C, strain swi4, active compounds read low 1.02 | locus YER155C, strain BEM2 (second series), active compounds read low 1.04 | locus YER155C, strain BEM2, active compounds read low 0.996 | locus YER167W, strain BCK2, active compounds read low 0.972 | locus YFR010W, strain ubp6, active compounds read low 1.02 | locus YGL078C, strain dbp3, active compounds read low 0.983 | locus YGL086W, strain mad1, active compounds read low 0.976 | locus YGL167C, strain pmr1, active compounds read low 1.01 | locus YGL173C, strain kem1, active compounds read low 1.02 | locus YGL227W, strain vid30, active compounds read low 1.02 | locus YGL240W, strain doc1, active compounds read low 1.04 | locus YGL248W, strain PDE1, active compounds read low 0.991 | locus YGL253W, strain hxk2, active compounds read low 1.02 | locus YGR078C, strain PAC10, active compounds read low 1.02 | locus YGR135W, strain pre9, active compounds read low 0.995 | locus YGR229C, strain SMI1, active compounds read low 1.02 | locus YGR252W, strain gcn5, active compounds read low 0.984 | locus YHR013C, strain ard1, active compounds read low 1.03 | locus YHR027C, strain rpn1, active compounds read low 1.01 | locus YHR030C, strain SLT2, active compounds read low 0.99 and 1.02 | locus YHR079C, strain IRE1 (second series), active compounds read low 1 | locus YHR079C, strain IRE1, active compounds read low 1.03 | locus YHR094C, strain hxt1, active compounds read low 0.971 | locus YHR129C, strain ARP1, active compounds read low 1 | locus YHR142W, strain chs7, active compounds read low 1.03 | locus YHR200W, strain rpn10, active compounds read low 0.974 | locus YIL066C, strain RNR3, active compounds read low 0.998 | locus YIL073C, strain SPO22, active compounds read low 0.9 | locus YIL125W, strain kgd1, active compounds read low 0.999 | locus YIR030C, strain dcg1, active compounds read low 0.983 | locus YJL092W, strain hpr5, active compounds read low 1.01 | locus YJL095W, strain BCK1 (second series), active compounds read low 1.01 | locus YJL095W, strain BCK1, active compounds read low 1.05 and 1 | locus YJL115W, strain asf1, active compounds read low 1.02 | locus YJL129C, strain trk1, active compounds read low 1.04 | locus YJL134W, strain LCB3, active compounds read low 0.989 | locus YJL154C, strain vps35, active compounds read low 1.02 | locus YJL164C, strain tpk1, active compounds read low 1.02 | locus YJL166W, strain qcr8, active compounds read low 1.02 | locus YJL168C, strain set2, active compounds read low 0.995 | locus YJL187C, strain SWE1 (second series), active compounds read low 1.01 | locus YJL187C, strain SWE1, active compounds read low 1.01 | locus YJR043C, strain POL32, active compounds read low 0.987 | locus YJR066W, strain TOR1, active compounds read low 0.964
